Screens from PubChem BioAssay.
Most compounds without a hit are left out; they make up all but 19% or so of the library.
Pf growth 96h: P. falciparum growth inhibition at 96 hour, primary screen for plastid delayed-death inhibitors | Potency, µM (top dose mostly 28.7 µM), for inactives: at the highest dose activity change, negative = inhibition, usual class: inhibitors | P. falciparum luciferase reporter growth, 96 h | 6.9% of 320,000 active; further: potency means the concentration at half of the fitted maximal effect; on the % scale 0 is the no-effect control and ±100 the full control effect
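Plates of compound plus infected erythrocytes (2% hematocrit, 0.05% parasitemia final) incubate 96 hours, 37 C, 5% CO2. Detection reagent added; reduced luminescence from the parasites' luciferase reporter flags inhibition.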
Cycloheximide cs: counter-screen for Shiga toxin inhibitors: cycloheximide protein synthesis inhibition. cell reporter, cycloheximide protein synthesis inhibition counterscreen. max response, %. 12% of 300,000 active. AID 2314; in the data active means max response mostly above about 13%, no sharp cut-off; inactive means mostly below about 14%; further: read at 38.3 µM for the half of the compounds with a filed dose; 0% is about no effect
SARS PLP yeast: inhibitors of SARS-CoV papain-like protease in yeast | Potency, µM (titrated, usually from 32.9 µM), inactives show at the top dose activity, positive = growth rescue, most hits filed as activators | AID 485353 | 0.19% of 330,000 active | S. cerevisiae expressing SARS-CoV PLpro, growth rescue; calls by dose curve; further: potency means the concentration at half of the fitted maximal effect; 0% is about no effect; nearly all actives have a fitted effect of over 55% in size
Pf growth 48h: P. falciparum growth inhibition at 48 hours (one generation). 5.9% of 310,000 active. P. falciparum luciferase growth in erythrocytes, 48 h. Potency, µM (titrated, usually from 28.7 µM), for the others: top-dose activity change, negative = inhibition, hits mostly inhibitors; further: potency means the concentration at half of the fitted maximal effect; on the % scale 0 is the no-effect control and ±100 the full control effect
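Growth was read as firefly luciferase luminescence after a 48 h, 37 C, 5% CO2 exposure of compounds to reporter-bearing P. falciparum cultures (0.1% parasitemia, 2% hematocrit final) in Albumax-supplemented RPMI 1640.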
AMA1 RON2 block: disrupts binding of P. falciparum AMA1 to RON2. AlphaScreen AMA1-biotinylated RON2 peptide binding. Potency, µM (doses to about 58.2 µM), for the others: top-dose activity change, negative = inhibition, hits mostly inhibitors. 0.2% of 360,000 active;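 further: potency means the concentration at half of the fitted maximal effect; 0% = vehicle wells and -100% = peptide control; nearly all actives have a fitted effect of over 45% in size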
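AMA1 (3D7) with his tag at 25 nM final met compounds first, then biotinylated RON2 peptide at 25 nM; detection used donor plus acceptor beads, 10 µg/mL apiece, read by AlphaScreen after 30 min at room temperature.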
Shiga toxin inh: inhibitors of Shiga toxin in Vero cells | Vero cells, Shiga toxin protein synthesis inhibition reporter | inhibition, % at 38.7 µM | 9.2% of 290,000 active; in the data active means inhibition mostly above about 28%, no sharp cut-off; inactive means mostly below about 43%; further: 0% is about no effect
* hit, by the source's call; ? = inconclusive; · = not tested or not shown; + = active, no number; [ ] = remark or other dose. Unless noted, the call rests on the fitted dose curve; in most records, active means well fitted curve in the direction sought with a large enough effect; inconclusive means small, poorly fitted or top-dose-only effect, or another doubt; inactive means no such curve, though single readings can be large; an effect the other way counts as inactive or inconclusive.

SMILES	Pf growth 96h	Cycloheximide cs	SARS PLP yeast	Pf growth 48h	AMA1 RON2 block	Shiga toxin inh
CC(CCc1ccccc1)NC(=O)COC(=O)c1cccs1 (stereo not drawn)	32.5%	1.2	0.0%	11.0%	9.2%	-18.4
COc1cccc(NC(=O)c2ccccc2-c2nc(-c3ccc(F)cc3)no2)c1	17.8%	8.0	-1.2%	?	-7.6%	22.0
Cc1ccc(NC(=O)C2(N(C(=O)Cn3nnnc3N)c3ccc(C)cc3)CCCCC2)cc1	13.1µM*	-2.2	-1.8%	14.8%	-4.1%	-30.3
C=CCn1c(=NC(=O)c2cccs2)sc2cccc(OC)c21	?	28.2*	-1.0%	?	3.4%	52.8*
COC1C(O)C(CO)OC1n1cnc2c(NC3CCCCC3)ncnc21 (stereo not drawn)	·	5.6	·	·	·	-5.8
O=C(CCOc1ccccc1)Nc1ccnn1C1CCN(C(=O)CCC(F)(F)F)CC1	11.7µM*	23.5*	-6.7%	?	0.9%	24.9
O=C(CN1CCC(C(O)(c2ccccc2)c2ccccc2)CC1)Nc1cc(Cl)ccc1Cl	130.4%	11.9	8.6%	?	7.9%	-9.5
COc1c(/C=N/NS(=O)(=O)c2ccc(C)cc2)c(CCN(C)C(C)=O)cc2c1OCO2	13.1%	-1.3	7.4%	3.4%	-2.7%	13.0
CC(/C=N/NC(=O)c1nnn(-c2nonc2N)c1C(C)C)=C\c1ccccc1	11.7%	28.6*	-3.4%	44.4%	11.9%	91.6
COc1ccc(C(c2nnnn2C2CCCCC2)N2CCN(c3ccc(OC)cc3)CC2)cc1 (stereo not drawn)	·	-1.6	-7.5%	11.7µM*	?	-10.4
CCc1ccc(NC(=O)c2sccc2-n2cccc2)cc1	117.9%	19.1*	-21.8%	?	?	55.3
Cc1cc(OCC(=O)Nc2ccc(N3CCN(C)CC3)cc2)ccc1Cl	?	38.0*	-8.4%	-24.5%	-11.5%	76.9*
COC(=O)C1=C(O)/C(=C\c2cc(C)n(-c3ccc(F)cc3)c2C)N=C1C	6.8%	31.1	-3.6%	?	3.6%	75.3*
Cc1cc(OCC(=O)Nc2ccc(S(=O)(=O)N3CCN(C)CC3)cc2)ccc1Cl	11.7µM*	-1.1	-11.4%	4.15µM*	8.2%	-2.8
O=c1c(Br)c(N2CCCC2)cnn1-c1ccccc1	34.4%	47.2*	14.6%	123.1%	8.7%	80.8*
O=C(Nc1nccs1)c1sc2ccccc2c1Cl	47.4%	30.1*	-8.5%	-37.3%	92.1%	78.0*
COC(=O)c1ccc(-c2noc(CN3CCCCC3c3nccn3C)n2)cc1 (stereo not drawn)	?	-4.6	0.2%	?	4.4%	-13.2
O=C1NC(c2cccc([N+](=O)[O-])c2)Oc2ccccc21 (stereo not drawn)	?	-2.4	1.6%	-1.7%	-15.7%	-15.4
C=CCC[C@H](Cc1ccc(F)cc1)C(=O)OC[C@@H](Cc1c[nH]c2ccccc12)NC(=O)[C@@H](CC=C)CC(=O)N(CCO)Cc1ccccc1	·	·	-1.5%	·	0.6%	·
C=CCn1cccc(C(=O)Nc2ccc(F)cc2)c1=O	97.5%	38.5*	1.3%	100.3%	2.2%	62.7*
O=C(CSCc1c(Cl)cccc1Cl)Nc1ccc2c(c1)OCO2	?	7.6	-4.3%	·	-12.7%	28.7
Cc1cc(OCC(=O)OCC(=O)NCC2CCCO2)ccc1Cl (stereo not drawn)	3.2%	·	-7.1%	-5.6%	4.2%	·
CCN(CCCNC(=O)C1c2ccccc2C(=O)N(CCOC)C1c1ccc(F)cc1)Cc1ccccc1 (stereo not drawn)	-19.9%	1.1	6.9%	-29.6%	-1.9%	-27.8
CC(=O)Nc1ccc(NC(=O)C(C)OC(=O)c2ccccc2NS(=O)(=O)c2cccs2)cc1 (stereo not drawn)	?	-0.9	0.6%	-5.2%	-2.8%	-2.2
NC(=O)c1cccc(-c2ccnc3c2CC(C(=O)NCc2ccccc2)O3)c1 (stereo not drawn)	·	·	·	·	-4.4%	·
SMILES	Pf growth 96h	Cycloheximide cs	SARS PLP yeast	Pf growth 48h	AMA1 RON2 block	Shiga toxin inh
CC(C)Oc1cccc(-c2nnc(SCC(=O)Nc3ccc4c(c3)OCCO4)n2N)c1	46.9%	34.2*	-1.0%	62.1%	-0.1%	99.9
O=C(Nc1ccc(NC(=O)c2ccccc2F)cc1)c1cccs1	-3.0%	·	6.8%	152.5%	-0.7%	·
C[C@H]1CCC/C=C/C2C[C@H](O)CC2[C@H](O)/C=C/C(=O)O1 (stereo partly drawn)	2.08µM*	-6.3	13.4%	2.94µM*	11.5%	1.9
NC(=O)[C@H]1CC2(CC(c3cccc(NC(=O)COc4ccc(Cl)cc4)c3)=NO2)CN1C(=O)CC(c1ccccc1)c1ccccc1 (stereo partly drawn)	?	0.9	0.9%	?	-1.8%	3.0
COc1cccc(CNc2ccc3c(c2)ncn3C(C)C)c1OC	0.0%	44.3*	-4.2%	·	-9.8%	161.8*
COc1cc2c(cc1NC(=O)Nc1ccc(F)cc1)oc1ccccc12	?	-1.5	2.4%	-56.1%	0.0%	-7.8
CC(=O)N1CC(=O)N=C1SCC(=O)Nc1nc(-c2ccccc2)c(-c2ccccc2)s1	?	6.7	?	14.7µM*	-15.6%	19.5
CCCCCCOc1ccc(N2C(=O)CC(SC(=NCC)NCC)C2=O)cc1 (stereo not drawn)	0.0%	-1.0	2.1%	-3.5%	95.1%	8.2
COc1ccc(CCNC(=O)c2cc3c(=O)n4ccccc4nc3n(C3CCCCC3)c2=N)cc1	4.15µM*	-16.4	0.6%	?	4.0%	-6.9
CCOC(=O)Cc1csc(NC(=O)Nc2ccc(F)cc2)n1	-0.9%	11.7*	-1.5%	-27.9%	-11.4%	14.0
CC1=C(C(=O)OC2CCCCCC2)C(c2ccc(C)o2)C2=C(CCCC2=O)N1 (stereo not drawn)	91.7%	8.8	-12.3%	?	0.8%	+
CCCNC1=C(C)C(=O)C2=C(C1=O)C(COC(N)=O)[C@]1(OC)C3NC3CN21 (stereo partly drawn)	0.185µM*	-1.9	1.2%	1.31µM*	-20.0%	-7.1
CCc1nc2c(OCC(=O)C(C)(C)C)cccn2c1N(C)C(=O)COc1ccccc1	·	·	·	·	12.6%	·
CC1(C)CC(N2CCCC2)=CC(=[N+]2CCCCC2)C1	?	2.6	1.1%	0.828µM*	-2.7%	-6.6
COC[C@H]1CCCN1c1ccc2c(c1)O[C@@H](COCc1ccccc1)CN([C@@H](C)c1ccccc1)S2(=O)=O	·	·	·	·	-20.8%	·
Cc1c(NC(=O)c2cn3ccccc3n2)cccc1-n1cnnn1	50.4%	15.2*	-0.3%	70.4%	5.4%	33.1
COc1ccc(N(CC(=O)NCc2ccccc2Cl)S(=O)(=O)c2c(C)noc2C)cc1	?	-4.9	-3.1%	?	-6.8%	-9.7
COc1ccc(CCN2CCCC(CN(C)C(=O)c3ccoc3)C2)cc1 (stereo not drawn)	0.0%	51.8*	2.8%	-0.5%	2.4%	142.2*
COCCNC(=O)C1(C)CCCN(C(=O)c2ccc3c(c2)CCO3)C1 (stereo not drawn)	·	·	·	·	0.0%	·
O=C(COC(=O)C1CC1)NCc1ccccc1Cl	·	15.5*	?	24.8%	6.0%	29.2
COCCN1C(=O)Cc2c1nc(N)c1c(N)nc(N3CCN(c4ccc(F)cc4)CC3)c(C#N)c21	?	-3.3	-3.0%	7.38µM*	73.1%	-0.9
O=C(Nc1cccc(O)c1)C1CC(c2ccc(Cl)cc2)=NO1 (stereo not drawn)	5.7%	-2.9	8.8%	0.0%	2.2%	-2.1
COc1ccc(NC(=O)c2cc(S(=O)(=O)N3CCS(=O)(=O)CC3)ccc2Cl)cc1	?	6.3	5.7%	22.6%	8.8%	-15.6
CCN1CCN(C(=O)CNC(=O)c2nn(-c3ccc(OC)cc3)c(=O)c3ccccc23)CC1	1.47µM*	10.1	-0.2%	26.5%	8.2%	22.2
Cn1ccs/c1=N\C(=O)Nc1cccc(C(F)(F)F)c1	0.0%	28.2*	-3.6%	37.3%	4.3%	69.4*
